Data taken from PubChem BioAssay (NCI).
This is part of a sample that, as a whole, favours compounds with a hit. Of some 83,000 tested, about 20% had one in any assay.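 Negative percent growth values reflect cell death: -40 means 40% of the cells present at the start died, and -100 means all died.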 A number with no mark means an inactive call. The source made the active and inactive calls. The calls were made as follows: active = growth percent below 10; inactive = the rest.

Key:
Test in all cases: NCI-60 one-dose screen, 48 h (100 = growth as untreated, 0 = no growth, -100 = all killed)
Conditions in all cases: 10 µM unless noted
SK-MEL-2 melanoma = tested on: SK-MEL-2 melanoma
EKVX NSCLC = tested on: EKVX NSCLC
SN12C renal = tested on: SN12C renal
UO-31 renal = tested on: UO-31 renal
TK-10 renal = tested on: TK-10 renal
ACHN renal = tested on: ACHN renal
CAKI-1 renal = tested on: CAKI-1 renal
A498 renal = tested on: A498 renal
MOLT-4 leukemia = tested on: MOLT-4 leukemia
SR leukemia = tested on: SR leukemia
OVCAR-8 ovarian = tested on: OVCAR-8 ovarian
OVCAR-5 ovarian = tested on: OVCAR-5 ovarian
OVCAR-4 ovarian = tested on: OVCAR-4 ovarian
SK-OV-3 ovarian = tested on: SK-OV-3 ovarian
IGROV1 ovarian = tested on: IGROV1 ovarian
OVCAR-3 ovarian = tested on: OVCAR-3 ovarian
HS 578T breast = tested on: HS 578T breast
NCI/ADR-RES ovarian = tested on: NCI/ADR-RES ovarian
RPMI-8226 leukemia = tested on: RPMI-8226 leukemia
CCRF-CEM leukemia = tested on: CCRF-CEM leukemia

Row | SMILES | growth (SK-MEL-2 melanoma) | growth (EKVX NSCLC) | growth (SN12C renal) | growth (UO-31 renal) | growth (TK-10 renal) | growth (ACHN renal) | growth (CAKI-1 renal) [%] | growth (A498 renal) | growth (MOLT-4 leukemia) | growth (SR leukemia) | growth (OVCAR-8 ovarian) | growth (OVCAR-5 ovarian) | growth (OVCAR-4 ovarian) | growth (SK-OV-3 ovarian) [%] | growth (IGROV1 ovarian) | growth (OVCAR-3 ovarian) | growth (HS 578T breast) | growth (NCI/ADR-RES ovarian) [%] | growth (RPMI-8226 leukemia) | growth (CCRF-CEM leukemia)
1 | Cc1cc(NC(=O)COC(=O)c2sc3cc(F)ccc3c2Cl)no1 | 44.8% | 105% | 107% | 39.2% | 125% | 106% | 110 | 103% | 108% | 108% | 112% | 100% | 105% | 111 | -31.8% (active) | 120% | 123% | 107 | – | –
2 | COc1ccc(/C=c2\sc3n(c2=O)C2C(NN=3)N(C)C(=O)N2C)cc1 (configuration not stated) | 39.6% | 56.7% | 42.3% | 46.4% | 54.8% | 45% | 31.5 | -21.3% (active) | 26.5% | -10.6% (active) | 35% | 54.9% | 51.2% | – | 40% | -3.86% (active) | – | 10.4 | 20.3% | –
3 | CCCCCCCCCCCCCCCCCCOc1cccc(CCOP(=O)(O)OCC[N+](C)(C)C)c1 | 90.4% | 97% | 91.1% | 91.5% | 36.5% | 95.8% | 55.3 | 99.2% | 104% | 58.6% | 95% | 101% | 91.4% | – | 39% | 86.9% | 93.1% | 94.1 | 86.9% | –
4 | CCCCCC/C=C\CCCCCCCCOc1ccc(CCOP(=O)(O)OCC[N+](C)(C)C)cc1 | 91% | 95.3% | 91.4% | 83.2% | 23.5% | 91.7% | 36.9 | 95.6% | 54.1% | 50.7% | 80.9% | 90.3% | – | – | 42.6% | 74.8% | 89.5% | 100 | 23.8% | –
5 | O=C(NCCc1c[nH]c2ccccc12)C1Cc2ccccc2CN1C(=O)c1ccco1 (configuration not stated) | 69.5% | 102% | 111% | 53.5% | 110% | 96.6% | 107 | 107% | 77.1% | 65.5% | 100% | 125% | 96.9% | – | 3.58% (active) | 104% | 118% | 128 | 87.3% | –
6 | O=C1CCC(=O)N1Cc1ccccc1 | 95.1% | 97.3% | 104% | 98.1% | 92.2% | 101% | – | 85.8% | 101% | – | 108% | 97.7% | 96.9% | 113 | – | 102% | 102% | 89.8 | 109% | 108%
7 | CCc1c(C(=O)Nc2ccc3ccccc3c2)[nH]c(C)c1C(C)=O | 87.9% | 84.3% | 96.6% | 86.8% | 99.8% | 98.6% | 86.4 | – | 68.5% | – | 104% | 101% | 76.7% | 99.7 | – | 103% | 98.5% | 94.8 | 75.8% | 96.1%
8 | COc1ccc(/C(=N/O)c2cc(OC)c(OC)c(OC)c2)c(OC)c1N | 36.5% | 47.4% | 52.8% | 49.3% | 35.3% | 43.3% | – | -4.33% (active) | 27.8% | – | 40.7% | 71.9% | 50% | 35.7 | 55% | 1.89% (active) | 8.77% (active) | 31 | 32% | 22.3%
9 | CCN1C(=O)N(CC)C2Nn3c(s/c(=C\c4cccc(F)c4)c3=O)=NC21 (configuration not stated) | 85.3% | 79% | 79.6% | 65.1% | 109% | 66.7% | – | 46.1% | 94.9% | 36.2% | 77.4% | 86.8% | 67.5% | 102 | 84.8% | 43% | 75.5% | – | 90.7% | –
10 | O=C1OC(c2ccccc2)=N/C1=C\c1ccc([N+](=O)[O-])cc1 | 105% | 99.9% | 100% | 91.7% | 97.4% | 102% | – | 87.4% | 102% | 97.3% | 111% | 92.8% | 114% | 109 | 100% | 106% | 82.6% | 104 | 102% | 114%
11 | CCN(CC)CCSc1c2ccc(Cl)cc2nc2ccc(OC)cc12 | 100% | 97.1% | 90.1% | 88.5% | 84.1% | 87.6% | – | – | 48.1% | 12.1% | 88.5% | 103% | 81% | 86.5 | 98.1% | 24.5% | – | 105 | 72.7% | 12.7%
12 | CCCCCCCCCN1C(=O)/C(=c2\sc3n(c2=O)C2C(NN=3)N(CC)C(=O)N2CC)c2ccccc21 (configuration not stated) | 76.2% | 69.1% | 66.3% | 53.4% | 71.1% | 59% | 34.8 | – | 99.7% | 5.57% (active) | 36.7% | 80.8% | 13.2% | 93.7 | 54.1% | 21.1% | 26.7% | 46.9 | 80.4% | –
13 | COC(=O)C(CC(=O)c1ccc(-c2ccccc2)cc1)c1ccccc1 (configuration not stated) | 69.4% | – | 64.2% | 53.8% | 68% | 41.3% | 44.3 | 41.7% | 47.3% | 24.2% | 77.5% | 84.1% | 71.6% | 85.2 | 64.7% | 10.6% | 71.7% | – | 88.3% | 49.4%
14 | C=C1C(=O)O[C@H]2[C@H]1CC/C(Cn1cc(-c3ccsc3)nn1)=C\CC[C@@]1(C)O[C@@H]21 | -21.5% (active) | -80.3% (active) | -18.3% (active) | -91.5% (active) | -50.6% (active) | -90.5% (active) | – | -4.99% (active) | -13.3% (active) | – | -4.45% (active) | -18.3% (active) | -46.6% (active) | 83.1 | -16% (active) | -94.8% (active) | 28.2% | 32 | -43.2% (active) | -24.7% (active)
15 | COC(=O)[C@H]1[C@H](OC)[C@@H](OC(=O)/C=C/c2ccncc2)CC2CN3CCc4c([nH]c5cc(OC)ccc45)[C@@H]3C[C@@H]21 (some centres not stated) | 103% | – | 70.2% | 56.9% | 91.6% | 63% | 53.3 | 31.5% | 78.2% | 78.3% | 81% | 106% | 60.8% | 89.1 | 85.2% | 89.8% | 77.5% | 81.8 | 57.4% | 57.5%
16 | O=c1oc2c([nH]c3ccc4ccccc4c32)c2ccccc12 | 107% | 85.4% | 106% | 128% | 127% | 110% | – | 106% | 85.2% | 102% | 104% | 112% | 109% | 107 | 118% | 109% | 104% | 104 | 103% | 97.6%
17 | COc1cc(C2CC(c3c(C)[n+]([O-])c4ccccc4[n+]3[O-])=NN2)cc(OC)c1OC (configuration not stated) | 96.4% | 123% | 94.4% | 94.6% | 122% | 103% | – | 97.5% | 94.4% | – | 109% | 100% | 104% | 103 | 16.2% | 98% | – | 101 | 102% | 87.5%
